Measured values: PubChem BioAssay AID1962 (The Scripps Research Institute Molecular Screening Center, 2009)
Screen size: about 300,000 compounds; about 2,500 (0.83%) were called active. The entries come from a sample that favours actives as a whole. Values without a mark were called inactive.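 Rule for the calls: active = inhibition above the mean of all tested compounds plus 3 SD, set per screening campaign (cut at about 24% in these data); inactive = the rest.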

Each compound was assayed on tRNA 2'-phosphotransferase TPT1 (Candida albicans SC5314) (assay: tRNA 2'-phosphotransferase blockers, C. albicans – biochemical, fluorescence polarization, primary screen (AID 1962;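 note: plate controls were DMSO alone for no effect and ferristatin control at 100 nM for full effect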)). Conditions: recombinant caTPT1, FP RNA substrate dephosphorylation; at 5 µM; hits give high values.
For COc1ccc(C(=O)NC(C)c2nccs2)cc1OC1CCN(C(C)C)CC1 (centres undefined), the inhibition was 1.11%.
C#CCOCCOCCOCCNc1nc(N2CCN(C(=O)CCCCCCCCCCNC(=O)[C@H]([C@@H](C)CC)n3cc(CCCCN=C(N)N)nn3)CC2)nc(N2CCN(C(=O)CCCCCCCCCCNC(=O)[C@H](CO)n3cc(CCCSC)nn3)CC2)n1 showed an inhibition of -0.55%.
Compound COc1cc(=O)[nH]c(=O)n1C(=O)Cc1ccccc1 has an inhibition of 1.99%.
For OCC[C@H]1C[C@@H](O)[C@H](O)[C@]2(OCCCc3ccccc32)O1, the inhibition was -4.69%.
In the case of Fc1ccc2nc(Nc3nc4c(s3)CCCC4)sc2c1, the inhibition is reported as 24.1% (active).
In the case of O=C(Nc1ccc2c(c1)CCC2)c1ccc(Br)s1, the inhibition is reported as -6.11%.
Compound CCc1ccc(Nc2n[n+](-c3ccccc3)c(-c3cccc(Cl)c3Cl)s2)cc1 has an inhibition of -1.82%.
For N#C/C(=C(/O)COC(=O)COc1ccc(Cl)cc1)c1nc2ccccc2[nH]1, the inhibition was 35% (active).
COc1cc(C(=O)N2CCN(C)CC2)cc(OC)c1OC was tested, and the inhibition was 1.91%.
With CCCCCCSc1ccc([C@@H]2[C@@H]3C(=O)N(CC)C(=O)[C@@H]3[C@]3(C(=O)OC)CCCCN23)cc1OC the inhibition was 1.68%.
CCN(CC)c1ccc2cc(C(N)=O)/c(=N\NC(=O)c3ccncc3)oc2c1 was tested, and the inhibition was 133% (active).
CN(C)c1ccnc2sc(C(=O)c3ccccc3)c(N)c12 was tested, and the inhibition was 2.61%.
Compound CC(=O)c1sc(N/N=C\c2ccc(C)cc2)nc1C has an inhibition of 17.2%.
Cc1ccccc1OC/C(O)=C(\C#N)c1nc2ccccc2[nH]1 showed an inhibition of 2.58%.
Work on CCN1C(=O)N[C@@H](c2ccccc2)[C@H](C(C)=O)[C@H]1C yielded an inhibition of 1.78%.
In the case of Cc1ccc(CSCC2Nc3ccc(C(=O)N4CCN(c5ccc(F)cc5)CC4)cc3NC2=O)cc1 (centres undefined), the inhibition is reported as 133% (active).
CSc1ncccc1C(=O)Nc1nc2ccc(F)cc2s1 gave an inhibition of -0.86%.
For O=C1Nc2cc(C(=O)N3CCN(c4ccc(F)cc4)CC3)ccc2NC1CSCc1cccc(F)c1 (centres undefined), the inhibition was 134% (active).
N#C/C(=C(/O)COc1cccc2ccccc12)c1nc2ccccc2[nH]1 was tested, and the inhibition was 14.7%.
NC(=O)c1c(Nc2nc3c(F)cccc3s2)sc2c1CCCC2 was tested, and the inhibition was 85.5% (active).
With COc1ccccc1C(=O)NNC(=O)CCN1C(=O)/C(=C\c2ccccc2)SC1=S the inhibition was -5.63%.
For CCC1C/C(=C/c2cccs2)C(=O)/C(=C/c2cccs2)C1 (centres undefined), the inhibition was 14.5%.
COc1cc(/C=N\Nc2ccc([N+](=O)[O-])cn2)ccc1OCC(=O)O gave an inhibition of 1.83%.
CC(CCN1CCN=C1N(C)C)c1ccccc1 (centres undefined) showed an inhibition of 1.38%.
In the case of COCCCNC(=O)Cn1c(=O)n(Cc2ccccc2Cl)c(=O)c2cc(OC)c(OC)cc21, the inhibition is reported as 1.46%.
Cc1nn(C(C)CC(=O)O)c(C)c1C (centres undefined) gave an inhibition of 0.87%.
Compound O=C(NCc1ccccc1)C(=O)NCC1OCCN1S(=O)(=O)c1ccc(Br)cc1 (centres undefined) has an inhibition of -2.5%.
In the case of Cc1cc(C)nc(NNC2=CC(=O)CC(C)(C)C2)n1, the inhibition is reported as -0.26%.
COc1cc(/C=C2/C(=O)NN(c3ccc(F)cc3)C2=O)cc([N+](=O)[O-])c1O gave an inhibition of -1.74%.
Work on Cc1ccc(C(=O)NCC(=O)OCC(=O)Nc2cccc(S(=O)(=O)N3CCCC3)c2)cc1C yielded an inhibition of -0.56%.
CCOC(=O)c1ccccc1CN1C(=O)c2ccccc2S1(=O)=O showed an inhibition of -6.64%.
COc1cc(N2CCCC2)c(OC)cc1/C=C(/C#N)c1cccc(Br)c1 was tested, and the inhibition was 103% (active).
For CCOc1ccc2c(=O)c(-c3ccc4c(c3)OCCCO4)c(C)oc2c1, the inhibition was 2.18%.
Work on CCCCNc1ccc(C(=O)Nc2cccc(C)n2)cc1[N+](=O)[O-] yielded an inhibition of 3.18%.
Compound COc1ccc(OCCCn2cccc2/C=C2/C(=N)N3OC(C)=CC3=NC2=O)cc1 has an inhibition of 0.42%.
With Cc1ccc(-n2c(SCC(=O)NCCC3=CCCCC3)nc3n[nH]c(C)c3c2=N)cc1Cl the inhibition was 0.45%.
CN(C)CCCn1c(N)c(C#N)c2nc(C#N)c(C#N)nc21 was tested, and the inhibition was 75.1% (active).
For Cc1ccc(Sc2ccncc2S(N)(=O)=O)cc1, the inhibition was 0.2%.
COc1ccccc1NC(=O)COC(=O)c1ccccc1SCC(=O)N1CCCC1 gave an inhibition of 0.11%.
